Consider 59 molecules from PubChem BioAssay AID488890 (Southern Research Specialized Biocontainment Screening …, 2010).

SMILES strings stand for the structures. Hit rate of the full screen: of about 320,000 compounds, about 1,300 (0.41%) were called active. Roughly 3% stayed inconclusive and do not appear here. How the calls were made is not given here. These entries were drawn from the full list. Potency and affinity values are given separately.

This test can be described thus: growth inhibition of non-replicating M. tuberculosis (AID 488890).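 Further: plate controls were DMSO cells for no effect and high antibiotic wells for full effect.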 To be noted: Mycobacterium tuberculosis non-replicating, at 25 µM, stronger effect = higher value.
With `CCNc1nc(NC(C)C)nc(SCCOc2ccc(C)cc2)n1`, the inhibition worked out at 6.84%.
The value for `Cc1cc(OCCCn2ccnc2)ccc1[N+](=O)[O-]` was 39.3%; that for `C=CCc1cc(Cl)ccc1OCCn1ccnc1` was 31.9%; that for `Clc1ccc(SCCCCn2cncn2)cc1` was 26.1%.
The value for `C=CCc1cc(C)ccc1OCCCn1ccnc1` was 26.9%; that for `Cc1cc(OCCCn2ccnc2)cc(C)c1Cl` was -6.72%.
For `Clc1ccc(SCCn2ccnc2)cc1`, the inhibition amounted to 71.2%.
As to `Cc1ccc(OCCCn2ccnc2)cc1C`, the inhibition turned out to be 70.8%.
As to `Cc1cc(C)cc(OCCCn2ccnc2)c1`, the inhibition is 76%.
Take `CS(=O)(=O)N1CCC(C(=O)NCCN2CCN(Cc3ccccc3)CC2)CC1`: the inhibition was -1.43%.
`Cc1ccc(-c2csc(N3CCC[C@@H]3C(=O)NCCn3c(C(F)(F)F)nc4ccccc43)n2)cc1`: the inhibition is 42.9%.
In the case of `C[C@@H](NC(=O)c1nc[nH]c1C(=O)N[C@H](C)c1ccccc1)c1ccccc1`, the inhibition was found to be 66%.
In the case of `O=C(O)c1ccc2c(=O)n3cc(C(=O)c4ccccc4O)cc(Cl)c3nc2c1`, the inhibition is -0.88%.
The value for `Fc1ccc2c(c1)C(c1ccncc1)=NNC(c1ccc(Br)cc1)=N2` was 21.1%.
The value for `O=C(N/N=C/c1ccc2cccnc2c1)c1ccco1` was 14.9%; that for `COc1ccc(CCNS(=O)(=O)c2c(N)n(C)c(=O)n(C)c2=O)cc1OC` was 3.12%.
Consider `CCOc1ccc(C(=O)Nc2cc(S(=O)(=O)Nc3ccccc3Cl)ccc2N2CCOCC2)cc1`, for which the inhibition was 4.51%.
Take `CS(=O)(=O)N(CC(=O)NCC1CCCO1)c1cc(Cl)cc(Cl)c1` (centres undefined): the inhibition is -12.1%.
For `Cc1ccc(OCCCn2ccnc2)c(Br)c1`, the inhibition was 27.2%.
For the molecule `Clc1ccc(OCCn2ccnc2)c2ccccc12`, the inhibition was found to be 17.9%.
Consider `Clc1cc(Br)ccc1OCCn1ccnc1`, for which the inhibition came to 40%.
The value for `Clc1ccccc1OCCCn1ccnc1` was -0.75%; that for `O=C(CCNC(=O)C1CCN(S(=O)(=O)c2ccccc2)CC1)NCCc1ccc(Cl)cc1` was 1.82%; that for `CN1CCN(C(=O)C2CCCN(S(=O)(=O)c3ccc(Br)cc3)C2)CC1` (centres undefined) was 8.61%.
The value for `COc1ccc(CCn2c(N3CCN(Cc4ccccc4)CC3)nc3c2c(=O)[nH]c(=O)n3C)cc1` was 15.1%; that for `CC1(c2nnc(-c3ccccc3)o2)CC(c2ccccc2)=NO1` (centres undefined) was 79.5%.
The value for `CC1(c2nnc(-c3cccc(Cl)c3)o2)CC(c2ccc(F)cc2)=NO1` (centres undefined) was 70.9%; that for `CC1(c2nnc(-c3ccc(Cl)cc3)o2)CC(c2ccc(Cl)cc2)=NO1` (centres undefined) was 36.6%; that for `CC1(c2nnc(-c3ccc(Cl)cc3)o2)CC(c2cccc(Cl)c2)=NO1` (centres undefined) was 79.6%.
Regarding `Cc1ccc(OCCn2ccnc2)c(C)c1`, the inhibition was found to be 6.35%.
As for `CCOc1cc(/C=C2\CCn3c2nc2cc(Cl)ccc2c3=O)ccc1O`, the inhibition was determined as 9%.
With `CN(c1ccccc1)S(=O)(=O)c1cc(Cl)ccc1Cl`, the inhibition stood at 28.7%.
As to `CCOc1cc(NC(=O)c2ccccc2OC)c(OCC)cc1NC(=O)c1ccccc1`, the inhibition is 8.11%.
The value for `C/C(=N\NC(=O)c1ccccc1)c1ccc2c(c1)OCO2` was 35.4%.
The value for `C/C(=N\NC(=O)c1ccc2c(c1)OCO2)c1ccc2c(c1)OCO2` was 41.2%; that for `O=C(CCSc1ccccc1)NCc1cccnc1` was -1.43%.
On to `O=C1NC(=O)N(Cc2ccc(F)cc2)C(=O)/C1=C\C=C\c1ccco1`, for which the inhibition turned out to be 75.2%.
The value for `CN1C(=O)/C(=C/C=C/c2ccco2)C(=O)NC1=S` was -21.1%; that for `Cc1ccc(N2C(=O)NC(=O)/C(=C\C=C\c3ccco3)C2=O)cc1C` was 13%; that for `Cc1ccc(N2C(=O)NC(=O)/C(=C\C=C\c3ccco3)C2=O)cc1` was 18.7%.
The value for `O=C1NC(=O)N(c2ccccc2)C(=O)/C1=C/C=C/c1ccco1` was -12.6%.
For `Cc1cc(C)cc(N2C(=O)NC(=O)/C(=C\C=C\c3ccco3)C2=O)c1`, the inhibition came out at 2.52%.
The value for `COc1ccc(NC(=O)CCNS(=O)(=O)c2ccccc2F)cc1S(N)(=O)=O` was -0.54%; that for `Cc1ccccc1C1c2[nH]c3ccccc3c2CCN1C(=O)c1ccc(=O)n(C)n1` (centres undefined) was 10.8%.
The value for `CCOC(=O)c1c(C)c(C)n(Cc2ccc(OC)c(OC)c2)c1C` was 16.5%; that for `Cc1cc(C(=O)COc2ccccc2C(N)=O)c(C)n1CC1CCCO1` (centres undefined) was -26.6%.
With `Cc1cc(C(=O)COc2ccccc2C(N)=O)c(C)n1C`, the inhibition amounted to 4.7%.
On to `CCN(CC(=O)NC(=O)NCc1ccco1)Cc1nc2ccccc2c(=O)[nH]1`, for which the inhibition is 12.9%.
With `COCCNC(=O)Cc1c(C)c2c(cc(C)c3c(C(C)(C)C)coc32)oc1=O`, the inhibition turned out to be 26.6%.
As to `O=C(CCc1nnc2n(Cc3ccc(F)cc3)c(=O)c3ccccc3n12)N1CCN(c2ccccn2)CC1`, the inhibition is -3.25%.
For the molecule `O=C(Nc1ccc(Cl)cc1)OCCn1nnnc1C(c1ccccc1)N1CCOCC1` (centres undefined), the inhibition is 4.68%.
Take `Cc1ccc(NC(=O)c2ccc([N+](=O)[O-])s2)cc1S(=O)(=O)N1CCOCC1`: the inhibition is 43.2%.
The value for `O=C(Nc1ccc(S(=O)(=O)N2CCOCC2)cc1)c1ccc(Cl)s1` was 5.17%; that for `Cc1ccc(C(=O)Nc2cccc(S(=O)(=O)N3CCCC3)c2)o1` was -4.97%; that for `O=C(Nc1ccc(S(=O)(=O)N2CCOCC2)cc1)c1ccc(Br)o1` was -0.17%.
For the molecule `COc1ccc(S(=O)(=O)N2CCCCC2)cc1NC(=O)c1ccc([N+](=O)[O-])o1`, the inhibition worked out at 1.5%.
In the case of `CCN1CCN(c2ccc(S(=O)(=O)N3CCCCC3)cc2NC(=O)c2ccccc2)CC1`, the inhibition was -11.8%.
The value for `NS(=O)(=O)c1ccc(NC(=O)c2ccc(S(=O)(=O)N3CCOCC3)o2)cc1` was 1.05%; that for `O=C(Nc1cc(S(=O)(=O)N2CCOCC2)ccc1N1CCOCC1)c1ccc([N+](=O)[O-])s1` was 50.4%.

What is called inhibition is the drop in the measured response relative to a control, in per cent.
